# Experimental data taken from ChEMBL document CHEMBL2218924, “A broad activity screen in support of a chemogenomic map for kinase signalling research and drug discovery” (Biochem J, 2013).
# Columns and labels:
# [1] = molecular target: Serine/threonine-protein kinase SIK1 (Homo sapiens) (UniProt P57059); details: at 10 µM
# [2] = molecular target: SRSF protein kinase 2 (Homo sapiens) (UniProt P78362); details: at 1 µM
# [3] = molecular target: SRSF protein kinase 2 (Homo sapiens) (UniProt P78362); details: at 10 µM
# [4] = molecular target: Serine/threonine-protein kinase 33 (Homo sapiens) (UniProt Q9BYT3); details: at 1 µM
# Serine/threonine-protein kinase 33 (Homo sapiens), sequence (Q9BYT3 whole entry, looked up): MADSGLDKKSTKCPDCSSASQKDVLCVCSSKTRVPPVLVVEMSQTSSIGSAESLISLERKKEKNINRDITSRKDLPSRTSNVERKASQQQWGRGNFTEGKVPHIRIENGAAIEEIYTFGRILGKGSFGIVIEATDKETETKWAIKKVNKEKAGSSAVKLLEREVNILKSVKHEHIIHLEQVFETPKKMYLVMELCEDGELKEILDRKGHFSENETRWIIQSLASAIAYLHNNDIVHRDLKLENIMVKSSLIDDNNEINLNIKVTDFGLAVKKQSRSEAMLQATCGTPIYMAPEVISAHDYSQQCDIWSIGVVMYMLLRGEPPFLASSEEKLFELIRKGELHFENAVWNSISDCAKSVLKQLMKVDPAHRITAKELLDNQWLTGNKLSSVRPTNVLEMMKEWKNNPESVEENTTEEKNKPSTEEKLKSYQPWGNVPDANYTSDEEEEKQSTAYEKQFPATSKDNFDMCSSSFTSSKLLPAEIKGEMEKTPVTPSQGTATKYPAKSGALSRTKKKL
# [5] = molecular target: Serine/threonine-protein kinase 33 (Homo sapiens) (UniProt Q9BYT3); details: at 10 µM
# [6] = molecular target: Serine/threonine-protein kinase PLK2 (Homo sapiens) (UniProt Q9NYY3); details: at 1 µM
# Serine/threonine-protein kinase PLK2 (Homo sapiens), sequence (Q9NYY3 whole entry, looked up): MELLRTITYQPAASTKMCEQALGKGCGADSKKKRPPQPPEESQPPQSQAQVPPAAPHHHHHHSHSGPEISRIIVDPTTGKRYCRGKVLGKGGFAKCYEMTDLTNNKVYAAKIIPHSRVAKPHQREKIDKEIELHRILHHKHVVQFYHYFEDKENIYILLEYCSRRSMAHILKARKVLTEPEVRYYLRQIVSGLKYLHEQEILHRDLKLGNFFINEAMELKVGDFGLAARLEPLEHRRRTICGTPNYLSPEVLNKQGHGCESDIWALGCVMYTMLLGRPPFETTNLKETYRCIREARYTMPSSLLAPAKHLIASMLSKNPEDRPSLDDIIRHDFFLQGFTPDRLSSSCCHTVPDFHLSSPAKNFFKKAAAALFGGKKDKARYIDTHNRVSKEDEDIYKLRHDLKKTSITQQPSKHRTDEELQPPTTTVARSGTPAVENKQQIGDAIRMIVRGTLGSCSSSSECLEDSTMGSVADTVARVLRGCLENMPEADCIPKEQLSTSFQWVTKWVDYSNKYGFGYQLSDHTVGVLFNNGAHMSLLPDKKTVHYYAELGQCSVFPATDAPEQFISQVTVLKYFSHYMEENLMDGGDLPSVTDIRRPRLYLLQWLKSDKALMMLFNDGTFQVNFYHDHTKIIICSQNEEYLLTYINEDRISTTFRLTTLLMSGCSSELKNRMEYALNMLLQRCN
# [7] = molecular target: Serine/threonine-protein kinase PLK2 (Homo sapiens) (UniProt Q9NYY3); details: at 10 µM
# [8] = molecular target: Tyrosine-protein kinase SYK (Homo sapiens) (UniProt P43405); details: at 1 µM
# [9] = molecular target: Tyrosine-protein kinase SYK (Homo sapiens) (UniProt P43405); details: at 10 µM
# [10] = molecular target: T1, Mitogen-activated protein kinase kinase kinase 7 (Homo sapiens) (UniProt O43318); details: at 1 µM
# T1 sequence (whole entry): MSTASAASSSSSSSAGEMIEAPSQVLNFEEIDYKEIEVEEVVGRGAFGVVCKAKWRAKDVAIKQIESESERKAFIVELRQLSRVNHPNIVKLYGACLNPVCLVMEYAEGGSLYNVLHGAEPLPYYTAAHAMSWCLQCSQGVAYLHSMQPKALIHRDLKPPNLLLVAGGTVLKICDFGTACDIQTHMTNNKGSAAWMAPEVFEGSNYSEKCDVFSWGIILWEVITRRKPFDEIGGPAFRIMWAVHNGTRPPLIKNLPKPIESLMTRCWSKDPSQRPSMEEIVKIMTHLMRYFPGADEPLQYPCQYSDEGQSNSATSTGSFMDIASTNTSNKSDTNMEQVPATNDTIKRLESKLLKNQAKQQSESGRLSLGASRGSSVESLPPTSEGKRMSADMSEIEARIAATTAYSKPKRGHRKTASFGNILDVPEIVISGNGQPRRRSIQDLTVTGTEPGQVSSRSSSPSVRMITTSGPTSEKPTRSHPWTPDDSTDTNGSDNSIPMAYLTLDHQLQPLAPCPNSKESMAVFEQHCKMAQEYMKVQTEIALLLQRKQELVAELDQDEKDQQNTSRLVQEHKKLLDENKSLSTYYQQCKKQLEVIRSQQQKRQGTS
# [11] = molecular target: T1, Mitogen-activated protein kinase kinase kinase 7 (Homo sapiens); details: at 10 µM
# [12] = molecular target: T2, Serine/threonine-protein kinase TAO1 (Homo sapiens) (UniProt Q7L7X3); details: at 1 µM
# T2 sequence (whole entry): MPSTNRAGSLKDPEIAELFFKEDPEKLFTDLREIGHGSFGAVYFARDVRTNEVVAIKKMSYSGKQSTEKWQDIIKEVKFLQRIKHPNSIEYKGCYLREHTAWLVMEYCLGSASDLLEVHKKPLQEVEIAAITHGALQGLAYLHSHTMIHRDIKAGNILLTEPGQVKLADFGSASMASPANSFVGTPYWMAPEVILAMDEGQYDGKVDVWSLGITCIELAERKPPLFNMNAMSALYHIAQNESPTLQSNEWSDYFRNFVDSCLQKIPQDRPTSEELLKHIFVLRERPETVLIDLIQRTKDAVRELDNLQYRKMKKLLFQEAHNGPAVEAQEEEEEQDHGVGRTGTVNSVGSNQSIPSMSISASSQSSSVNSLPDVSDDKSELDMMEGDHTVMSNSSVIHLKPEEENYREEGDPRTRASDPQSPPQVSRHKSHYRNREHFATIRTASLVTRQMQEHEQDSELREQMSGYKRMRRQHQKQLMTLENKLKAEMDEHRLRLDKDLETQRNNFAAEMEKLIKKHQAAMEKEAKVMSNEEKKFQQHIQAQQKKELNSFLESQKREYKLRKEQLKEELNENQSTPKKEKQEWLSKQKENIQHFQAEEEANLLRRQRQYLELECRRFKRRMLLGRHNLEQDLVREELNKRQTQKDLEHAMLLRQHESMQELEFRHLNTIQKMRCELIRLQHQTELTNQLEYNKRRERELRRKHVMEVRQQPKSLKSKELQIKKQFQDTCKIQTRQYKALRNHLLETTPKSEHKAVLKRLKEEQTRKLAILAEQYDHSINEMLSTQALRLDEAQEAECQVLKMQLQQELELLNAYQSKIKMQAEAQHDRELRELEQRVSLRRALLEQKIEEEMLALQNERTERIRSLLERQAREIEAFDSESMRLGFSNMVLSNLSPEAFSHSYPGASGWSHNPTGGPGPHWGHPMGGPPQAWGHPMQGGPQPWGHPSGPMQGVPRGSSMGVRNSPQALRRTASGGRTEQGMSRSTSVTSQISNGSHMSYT
# [13] = molecular target: T2, Serine/threonine-protein kinase TAO1 (Homo sapiens); details: at 10 µM
# [14] = molecular target: T3, Serine/threonine-protein kinase TAO2 (Homo sapiens) (UniProt Q9UL54); details: at 1 µM
# T3 sequence (whole entry): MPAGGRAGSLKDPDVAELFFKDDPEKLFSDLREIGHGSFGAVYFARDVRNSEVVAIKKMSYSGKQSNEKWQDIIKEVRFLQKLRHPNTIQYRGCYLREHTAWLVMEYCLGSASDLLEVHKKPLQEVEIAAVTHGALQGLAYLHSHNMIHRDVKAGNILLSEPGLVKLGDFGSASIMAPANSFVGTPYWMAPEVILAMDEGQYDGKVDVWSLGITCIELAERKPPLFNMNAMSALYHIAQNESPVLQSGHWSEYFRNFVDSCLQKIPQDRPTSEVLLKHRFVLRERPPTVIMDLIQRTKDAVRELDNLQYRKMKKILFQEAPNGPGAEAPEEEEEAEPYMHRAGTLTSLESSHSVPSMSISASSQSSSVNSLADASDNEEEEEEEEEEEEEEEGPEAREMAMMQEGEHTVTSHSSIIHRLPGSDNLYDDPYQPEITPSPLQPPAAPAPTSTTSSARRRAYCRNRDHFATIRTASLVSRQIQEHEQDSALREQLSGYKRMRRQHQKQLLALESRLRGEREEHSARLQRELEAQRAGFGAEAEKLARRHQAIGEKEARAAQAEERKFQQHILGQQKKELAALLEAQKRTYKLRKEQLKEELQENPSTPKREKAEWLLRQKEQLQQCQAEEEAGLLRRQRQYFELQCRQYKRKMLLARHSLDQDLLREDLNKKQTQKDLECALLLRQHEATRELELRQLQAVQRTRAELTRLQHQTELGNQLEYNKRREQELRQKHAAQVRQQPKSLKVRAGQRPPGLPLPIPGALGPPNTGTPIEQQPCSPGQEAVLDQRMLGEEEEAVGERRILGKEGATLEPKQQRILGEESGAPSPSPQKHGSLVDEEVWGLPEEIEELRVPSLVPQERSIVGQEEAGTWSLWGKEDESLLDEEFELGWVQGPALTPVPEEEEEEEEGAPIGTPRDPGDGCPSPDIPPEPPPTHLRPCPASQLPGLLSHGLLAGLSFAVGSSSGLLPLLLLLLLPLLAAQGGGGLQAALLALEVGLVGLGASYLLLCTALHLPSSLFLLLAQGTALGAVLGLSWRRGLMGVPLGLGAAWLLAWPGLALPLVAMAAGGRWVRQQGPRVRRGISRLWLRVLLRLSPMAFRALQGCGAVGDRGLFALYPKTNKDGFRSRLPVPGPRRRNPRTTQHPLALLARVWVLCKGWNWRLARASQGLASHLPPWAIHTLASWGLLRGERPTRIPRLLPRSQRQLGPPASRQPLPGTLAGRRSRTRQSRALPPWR
# [15] = molecular target: T3, Serine/threonine-protein kinase TAO2 (Homo sapiens); details: at 10 µM
# [16] = molecular target: T4, Serine/threonine-protein kinase TAO3 (Homo sapiens) (UniProt Q9H2K8); details: at 1 µM
# T4 sequence (whole entry): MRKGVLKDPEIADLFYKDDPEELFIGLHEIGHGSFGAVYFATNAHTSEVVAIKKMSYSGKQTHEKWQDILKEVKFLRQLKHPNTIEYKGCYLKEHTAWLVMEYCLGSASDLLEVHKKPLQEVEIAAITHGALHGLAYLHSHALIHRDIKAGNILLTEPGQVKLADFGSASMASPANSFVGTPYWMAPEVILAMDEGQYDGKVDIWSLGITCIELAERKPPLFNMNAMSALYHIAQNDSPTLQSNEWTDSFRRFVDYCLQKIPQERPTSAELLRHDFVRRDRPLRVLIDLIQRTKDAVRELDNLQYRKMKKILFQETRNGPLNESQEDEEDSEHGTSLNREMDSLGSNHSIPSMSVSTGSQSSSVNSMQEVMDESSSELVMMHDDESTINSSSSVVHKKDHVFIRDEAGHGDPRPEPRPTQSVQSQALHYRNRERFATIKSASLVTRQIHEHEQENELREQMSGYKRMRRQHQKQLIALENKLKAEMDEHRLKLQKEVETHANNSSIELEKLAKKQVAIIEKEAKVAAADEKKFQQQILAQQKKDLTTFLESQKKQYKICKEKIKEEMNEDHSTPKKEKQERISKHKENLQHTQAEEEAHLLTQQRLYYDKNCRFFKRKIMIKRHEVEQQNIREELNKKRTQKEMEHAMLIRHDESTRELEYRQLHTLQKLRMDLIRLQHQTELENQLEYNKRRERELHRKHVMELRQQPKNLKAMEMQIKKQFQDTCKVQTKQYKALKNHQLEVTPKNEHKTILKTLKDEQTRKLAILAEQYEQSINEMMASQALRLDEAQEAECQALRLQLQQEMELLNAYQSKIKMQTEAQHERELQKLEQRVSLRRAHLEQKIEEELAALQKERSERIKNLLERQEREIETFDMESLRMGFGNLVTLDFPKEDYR
# [17] = molecular target: T4, Serine/threonine-protein kinase TAO3 (Homo sapiens); details: at 10 µM
# [18] = molecular target: T5, Serine/threonine-protein kinase TBK1 (Homo sapiens) (UniProt Q9UHD2); details: at 1 µM
# T5 sequence (whole entry): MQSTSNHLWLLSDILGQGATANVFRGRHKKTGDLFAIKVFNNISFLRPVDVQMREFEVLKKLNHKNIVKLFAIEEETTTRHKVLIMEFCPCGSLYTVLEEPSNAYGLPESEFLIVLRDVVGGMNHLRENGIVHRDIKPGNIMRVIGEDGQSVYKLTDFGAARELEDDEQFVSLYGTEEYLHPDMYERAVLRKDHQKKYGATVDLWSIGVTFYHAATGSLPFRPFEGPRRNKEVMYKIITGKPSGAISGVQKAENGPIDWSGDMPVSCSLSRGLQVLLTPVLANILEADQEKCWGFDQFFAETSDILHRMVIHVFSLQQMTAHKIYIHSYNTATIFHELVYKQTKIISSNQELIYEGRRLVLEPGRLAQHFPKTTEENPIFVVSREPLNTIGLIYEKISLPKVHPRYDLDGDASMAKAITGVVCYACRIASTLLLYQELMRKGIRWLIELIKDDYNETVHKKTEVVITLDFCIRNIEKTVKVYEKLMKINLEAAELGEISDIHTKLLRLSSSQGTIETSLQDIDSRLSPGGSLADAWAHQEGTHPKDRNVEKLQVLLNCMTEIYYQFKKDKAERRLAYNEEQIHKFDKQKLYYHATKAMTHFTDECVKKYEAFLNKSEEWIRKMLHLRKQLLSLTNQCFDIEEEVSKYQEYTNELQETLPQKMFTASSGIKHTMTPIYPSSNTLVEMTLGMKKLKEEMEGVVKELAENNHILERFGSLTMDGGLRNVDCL
# [19] = molecular target: SRSF protein kinase 1 (Homo sapiens) (UniProt Q96SB4); details: at 1 µM
# SRSF protein kinase 1 (Homo sapiens), sequence (Q96SB4 whole entry): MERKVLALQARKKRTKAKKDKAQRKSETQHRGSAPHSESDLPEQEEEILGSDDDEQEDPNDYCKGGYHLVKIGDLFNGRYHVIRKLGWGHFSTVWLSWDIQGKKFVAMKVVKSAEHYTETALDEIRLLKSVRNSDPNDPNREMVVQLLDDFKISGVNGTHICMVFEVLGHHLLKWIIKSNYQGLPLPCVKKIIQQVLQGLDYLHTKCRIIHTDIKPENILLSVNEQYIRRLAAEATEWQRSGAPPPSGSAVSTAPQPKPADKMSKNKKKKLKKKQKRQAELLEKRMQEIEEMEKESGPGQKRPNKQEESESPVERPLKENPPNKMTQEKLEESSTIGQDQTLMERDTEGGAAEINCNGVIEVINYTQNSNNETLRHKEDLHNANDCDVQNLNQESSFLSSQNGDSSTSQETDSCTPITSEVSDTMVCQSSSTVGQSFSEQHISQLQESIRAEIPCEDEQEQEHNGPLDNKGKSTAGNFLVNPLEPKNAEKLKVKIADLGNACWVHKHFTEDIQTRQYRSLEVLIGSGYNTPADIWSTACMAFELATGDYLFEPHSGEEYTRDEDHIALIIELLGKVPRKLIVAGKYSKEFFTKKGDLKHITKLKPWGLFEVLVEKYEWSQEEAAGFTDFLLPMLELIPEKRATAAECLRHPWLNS
# [20] = molecular target: SRSF protein kinase 1 (Homo sapiens) (UniProt Q96SB4); details: at 10 µM
# SRSF protein kinase 2 (Homo sapiens), sequence (P78362 whole entry, looked up): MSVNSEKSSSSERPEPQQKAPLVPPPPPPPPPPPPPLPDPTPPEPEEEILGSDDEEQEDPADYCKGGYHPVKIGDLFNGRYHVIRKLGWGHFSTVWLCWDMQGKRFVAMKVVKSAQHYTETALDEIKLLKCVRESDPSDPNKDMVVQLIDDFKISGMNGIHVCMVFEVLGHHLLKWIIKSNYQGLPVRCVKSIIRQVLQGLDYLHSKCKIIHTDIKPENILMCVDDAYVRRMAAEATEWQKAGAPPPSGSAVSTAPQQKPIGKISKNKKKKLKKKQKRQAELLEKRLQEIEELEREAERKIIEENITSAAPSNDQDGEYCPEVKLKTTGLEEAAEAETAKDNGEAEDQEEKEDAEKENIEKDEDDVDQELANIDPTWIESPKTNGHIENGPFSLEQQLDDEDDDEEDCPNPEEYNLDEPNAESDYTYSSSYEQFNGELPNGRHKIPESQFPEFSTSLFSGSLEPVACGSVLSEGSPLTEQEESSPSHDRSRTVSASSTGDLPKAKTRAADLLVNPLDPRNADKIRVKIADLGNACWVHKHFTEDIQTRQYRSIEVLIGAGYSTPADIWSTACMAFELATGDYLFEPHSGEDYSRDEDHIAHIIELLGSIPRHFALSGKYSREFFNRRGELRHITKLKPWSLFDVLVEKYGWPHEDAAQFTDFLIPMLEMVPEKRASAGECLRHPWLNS
# Serine/threonine-protein kinase SIK1 (Homo sapiens), sequence (P57059 whole entry): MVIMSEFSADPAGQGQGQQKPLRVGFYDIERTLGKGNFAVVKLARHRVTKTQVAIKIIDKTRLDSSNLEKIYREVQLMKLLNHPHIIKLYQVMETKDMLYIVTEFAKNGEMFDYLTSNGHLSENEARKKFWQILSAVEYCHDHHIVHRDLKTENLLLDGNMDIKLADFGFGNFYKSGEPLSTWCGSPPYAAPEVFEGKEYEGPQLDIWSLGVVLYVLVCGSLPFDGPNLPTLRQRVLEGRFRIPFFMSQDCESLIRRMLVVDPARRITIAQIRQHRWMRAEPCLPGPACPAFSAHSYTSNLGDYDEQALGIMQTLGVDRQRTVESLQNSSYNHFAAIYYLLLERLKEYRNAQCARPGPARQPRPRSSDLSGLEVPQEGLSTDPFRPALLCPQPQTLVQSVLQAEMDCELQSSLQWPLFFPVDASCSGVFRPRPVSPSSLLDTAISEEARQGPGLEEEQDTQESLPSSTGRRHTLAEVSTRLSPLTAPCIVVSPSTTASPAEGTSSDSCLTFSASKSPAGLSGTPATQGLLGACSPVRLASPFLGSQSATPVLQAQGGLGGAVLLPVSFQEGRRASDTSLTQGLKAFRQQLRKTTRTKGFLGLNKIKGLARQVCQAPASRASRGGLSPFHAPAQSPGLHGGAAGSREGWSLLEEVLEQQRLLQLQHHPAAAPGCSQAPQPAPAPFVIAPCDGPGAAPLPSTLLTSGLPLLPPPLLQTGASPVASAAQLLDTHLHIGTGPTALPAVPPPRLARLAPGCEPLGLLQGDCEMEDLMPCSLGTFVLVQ
Compound,residual activity [1] [%],residual activity [2] [%],residual activity [3] [%],residual activity [4] [%],residual activity [5] [%],residual activity [6] [%],residual activity [7] [%],residual activity [8] [%],residual activity [9] [%],residual activity [10] [%],residual activity [11] [%],residual activity [12] [%],residual activity [13] [%],residual activity [14] [%],residual activity [15] [%],residual activity [16] [%],residual activity [17] [%],residual activity [18] [%],residual activity [19] [%],residual activity [20] [%]
CCCCc1c(-c2ccc(O)cc2)[nH]c2nccnc12,36,91,90,99,62,100,86,50,66,90,89,36,7,35,30,62,68,70,–,–
Nc1ncnc2c1c(-c1ccc(Oc3ccccc3)cc1)cn2C1CCCC1,27,93,90,87,57,97,93,109,59,–,81,94,81,–,77,92,77,61,104,103
CN([C@@H](Cc1ccc(OS(=O)(=O)c2cccc3cnccc23)cc1)C(=O)N1CCN(c2ccccc2)CC1)S(=O)(=O)c1cccc2cnccc12,124,–,–,–,–,100,99,–,–,99,98,–,–,–,–,–,–,–,–,86
O=C1Nc2ccc(Cl)cc2/C1=C/c1cc(Cl)c(O)c(Cl)c1,71,100,69,88,94,94,92,96,56,83,75,62,35,72,58,61,52,59,–,–
